Source: PubChem BioAssay
MITF primary: inhibitors of human MITF. O75030. AlphaScreen MITF homodimerization, bead proximity signal. inhibition, % at 2.6 µM. 650,000 compounds, 0.91% hits. AID 1259374; in the data active means inhibition above about 50%;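 further: 0% = vehicle wells with protein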
GPR151 activ: human GPR151 activation. PathHunter beta-arrestin GPR151 cells, luminescence. 650,000 compounds, 1% hits. AID 1508602. Q8TDV0. activation, % at 11.2 µM; in the data active means activation above about 4.9%;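 further: 0% = median of compound wells and 100% = cells with positive control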
FBW7 activator: activators of human E3 ligase FBW7; Q969H0; AlphaScreen FBW7–phospho-cyclin E peptide binding, activator screen; normalized activity (activation), % at 26.1 µM; 650,000 compounds, 0.13% hits; AID 1259310; in the data active means normalized activity above about 1.9%;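 further: purified mutant Fbw7 with reduced substrate affinity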
Target sequence (Q969H0 whole entry, looked up): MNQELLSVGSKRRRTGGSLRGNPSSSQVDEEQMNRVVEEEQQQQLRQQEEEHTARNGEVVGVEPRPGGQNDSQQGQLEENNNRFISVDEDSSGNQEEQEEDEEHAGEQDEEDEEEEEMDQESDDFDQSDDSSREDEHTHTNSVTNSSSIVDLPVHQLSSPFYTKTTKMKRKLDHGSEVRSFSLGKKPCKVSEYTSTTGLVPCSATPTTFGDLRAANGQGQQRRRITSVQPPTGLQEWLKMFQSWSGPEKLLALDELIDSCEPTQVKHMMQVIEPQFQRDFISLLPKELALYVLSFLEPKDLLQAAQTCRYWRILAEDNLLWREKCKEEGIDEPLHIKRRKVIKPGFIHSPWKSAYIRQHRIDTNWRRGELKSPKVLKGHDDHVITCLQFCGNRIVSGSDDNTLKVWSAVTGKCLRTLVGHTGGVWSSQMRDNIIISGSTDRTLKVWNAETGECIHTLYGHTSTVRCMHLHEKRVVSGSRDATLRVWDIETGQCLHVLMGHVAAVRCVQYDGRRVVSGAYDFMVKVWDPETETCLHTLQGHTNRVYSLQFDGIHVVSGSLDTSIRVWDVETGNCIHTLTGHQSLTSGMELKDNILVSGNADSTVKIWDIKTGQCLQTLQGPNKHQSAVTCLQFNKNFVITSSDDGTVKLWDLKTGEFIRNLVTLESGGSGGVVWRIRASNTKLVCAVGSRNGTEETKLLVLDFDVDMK
TEAD-YAP block: TEAD-YAP interaction inhibition | HEK-TIYL cells, TEAD-Gal4/YAP UAS-luciferase luminescence | inhibition, % at 9.12 µM | 640,000 compounds, 1.4% hits | AID 1259422; in the data active means inhibition above about 32%;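 further: 0% = median of test compound wells and 100% = reference inhibitor wells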
* marks the source's active call; other numbers are inactive results; . = no result shown. In the library only some 3.5% were active in any assay of this set; here they are far more common.

SMILES	MITF primary	GPR151 activ	FBW7 activator	TEAD-YAP block
O=S(=O)(NCCSc1ccccc1)c1ccccc1	6	0	0	-4
O=C(O)COc1cc([N+](=O)[O-])cc2cccnc12	16	3	-1	-4
COc1ccc(/C=C2\SC(=O)N(CCCC(=O)Nc3ccc(C(=O)O)cc3)C2=O)cc1	14	-1	0	88*
O=C(NCCCN1CCN(c2ccc(Cl)cc2)CC1)Nc1ccc(F)cc1	-7	0	0	-9
Cc1cc(C)c(NS(=O)(=O)c2ccc3[nH]c(=O)oc3c2)c(C)c1	14	-1	6.3*	5
COc1ccc(/C=C2\SC(=Nc3ccccc3F)NC2=O)c(OC)c1	16	-1	0	17
O=C1C(NC2CCCC2)=C(N2CCCCC2)C(=O)c2ccccc21	11	-2	0	86*
Cc1ccccc1NC(=O)/C(Cl)=C(\Cl)S(=O)(=O)C(C)C	-15	-1	0	52*
COCCn1c(C)cc(C(=O)COC(=O)c2cccc(Oc3ccccc3)c2)c1C	0	-1	0	-13
COc1ccc(C(=O)Nc2cnc(NC(=O)c3cccs3)cc2C)cc1	-7	-2	0	37*
COc1ccccc1CN(Cc1cc2cccc(C)c2n2nnnc12)C(=O)c1ccncc1	-1	0	0	34*
CCC(C)C(=O)Nc1ccc(-c2nc3ccccc3o2)cc1 (stereo not given)	-7	-3	0	38*
Oc1ccc2nc(-c3ccccc3)[nH]c2c1	2	-4	0	-9
Cc1cc(C(F)(F)F)nn1CC(=O)NCCc1ccccc1	20	0	0	1
COc1cc(/C=N\Nc2ccc([N+](=O)[O-])cn2)cc(OC)c1O	8	1	0	9
COc1ccc(/C=N/Nc2nnc3c(n2)[nH]c2ccc(Br)cc23)c(O)c1	-3	0	0	-6
C=CCN1C(=O)/C(=C2/C(=O)N(CC)c3ccc([N+](=O)[O-])cc32)SC1=S	8	1	0	14
Cc1cc([N+](=O)[O-])nn1CC(=O)Nc1cccc(F)c1C#N	6	0	0	36*
N#CC1=C(N)Oc2c(ccc3cccnc23)C1c1ccccc1F (stereo not given)	2	-1	-1	58*
O=C(CCCCC(=O)NNC(=O)CCc1ccccc1)NNC(=O)CCc1ccccc1	10	-2	2.3*	2
CCOc1ccc(-n2c(=S)sc3c2nc(SCC(=O)NCc2ccccc2)n2c4ccccc4nc32)cc1	-1	0	0	4
O=C(CSc1nc2ccsc2c(=O)n1-c1ccc(F)cc1)Nc1ccccc1Cl	9	0	1	33*
OCC1CCCN1c1nc(Nc2ccc3c(c2)OCO3)c2ncn(-c3ccsc3)c2n1 (stereo not given)	22	-2	0	34*
Oc1ccc(Nc2nc(-c3ccc(Cl)cc3)cs2)cc1	-2	0	.	.
CNC(=O)CC1Nc2cc(C)c(C)cc2NC1=O (stereo not given)	1	0	0	-17
SMILES	MITF primary	GPR151 activ	FBW7 activator	TEAD-YAP block
CC(C)c1ccc(N(C)C(=O)c2cn(-c3ccc(Cl)cc3)c(=O)c3ccccc23)cc1	-1	0	0	-21
COC(=O)c1ccccc1NC(=O)CSc1nnc(NC(=O)C2CCC2)s1	-10	-2	0	-5
CN(Cc1ccccc1)C(=O)Cn1cnc2scc(-c3ccccc3)c2c1=O	6	3	0	32*
COc1ccccc1/C=C1\SC(=S)N(C(C)C)C1=O	12	-2	0	10
O=C(/C=C/c1ccc(F)cc1)N1CCc2ccccc21	-2	-4	0	56*
COCCCNC(=O)Cn1cc2c(n1)-c1c(oc(C(=O)N3CCCC3)c1C)CC2	11	1	0	-1
C=CCn1c(SCc2ccccc2)nnc1-c1ccc([N+](=O)[O-])cc1	13	2	0	-6
CCCCCCOc1ccc(/C=C(\C#N)C(=O)NCC2CCCO2)cc1OC (stereo not given)	9	-1	2.0*	-2
O=C(c1cc2c(ccc3ccccc32)oc1=O)N1CCCC1	2	0	3.2*	-3
COc1ccc(N=CC2=C(O)c3ccccc3C2=O)cc1	15	-4	0	43*
CCc1ccc2nc(N3CCC(C(=O)NC4CCCCC4)CC3)sc2c1	14	-1	0	70*
O=C(NCC1(CO)CC1)C1c2ccccc2Oc2ccccc21	19	1	0	1
CCn1c(=N)n(CC(=O)c2ccc(Br)cc2)c2ccccc21	-6	-1	3.4*	-28
COc1cccc(O)c1O	90*	-2	0	43*
CCCCNS(=O)(=O)c1cc(S(=O)(=O)NCCCC)c2cccc3c2c1NC3=O	-2	-2	0	-5
CCc1ccc(CNC(=O)Cc2ccc(NC(=O)C3=C(C)OCCS3)cc2)cc1	4	1	0	35*
COC(=O)C1=C(C)Nc2ncnn2C1c1cccc(OC)c1 (stereo not given)	19	1	0	-2
CCOC(=O)CC(NS(=O)(=O)c1cc(C)c(OC)cc1C)c1ccc(OC)cc1 (stereo not given)	-1	1	0	7
Cc1ccc(NC(=O)/C(Cl)=C\c2ccccc2)cc1	14	-4	1	65*
Cc1cc(N2CCN(c3ncccn3)CC2)nc2ccc(NC(=O)c3ccncc3)cc12	6	1	0	48*
O=C(Nc1ccc(-c2nc3ccccc3o2)cc1)C1CCN(C(=O)C2CCCC2)CC1	52*	-1	0	-11
O=c1c(=NNc2ccccc2Cl)c(=O)c2ccccc12	-1	1	0	58*
Cc1ccc(N2CCN(c3ncnc4c3c(-c3ccccc3)cn4-c3ccc(Br)cc3)CC2C)cc1 (stereo not given)	-3	-1	3.7*	-5
COc1cccc(-c2cnn3ccc(Nc4cc(OC)c(OC)c(OC)c4)nc23)c1	10	1	0	-3
Nc1cccc(-c2nc(NCc3nc4ccccc4[nH]3)c3ncn(-c4ccccc4)c3n2)c1	14	-1	0	35*
Cc1cc(Br)ccc1OCC(=O)Nc1ccc(Cl)cn1	17	0	0	-25
CC(C)OC(=O)CSC1=C(C#N)C(c2ccccc2)CC(=O)N1 (stereo not given)	-7	1	0	62*
